Assay results published in PubChem BioAssay (Tox21).
Records with an inconclusive call do not appear. Activity calls are given as the source filed them. Unless noted, calls come from the whole dose curve; as a rule, active = well fitted curve in the direction sought with a large enough effect in the repeat runs; inconclusive = weak or mixed curves; inactive = no such curve, though single readings can be large; an effect the other way counts as inactive or inconclusive.

Tests used:
[1] = qHTS assay to identify small molecule antagonists of the vitamin D receptor (VDR) signaling pathway - cell viability counter screen (AID 743225); note: nearly all actives have a fitted effect of over 50% in size
Summary of the method: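 Same-well multiplex: following 16 h treatment of HEK 293T cells carrying a UAS-driven beta-lactamase reporter with compound and agonist (3 nM final), and a 2 h FRET substrate step, CellTiter-Glo was added and luminescence read after 30 min.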

[2] = qHTS assay to identify small molecule agonists of the NFkB signaling pathway - cell viability counter screen (AID 1159515; calls by dose curve; note: series mostly up to about 61 µM; nearly all actives have a fitted effect of over 55% in size)
Summary of the method: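 5 hr compound treatment of NFkB-bla ME-180 cells (2,000/well, seeded overnight beforehand), followed by reporter substrate for 1.5 hr. CellTiter-Glo added afterward; luminescence after 30 min RT.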

[3] = qHTS assay to identify small molecule agonists of the endoplasmic reticulum stress response signaling pathway (AID 1159516; active = well fitted activation curve with a large enough effect in the signal ratio in the repeat runs, not every such curve was filed as active; the % refers to the signal ratio)
Summary of the method: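 Reporter HeLa cells (ESRE-beta-lactamase) underwent 5 hr compound incubation at 37 C and 5% CO2 in quantitative HTS format. Detection followed 2 hr of FRET substrate loading at room temperature.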

[4] = qHTS assay to identify small molecule agonists of the endoplasmic reticulum stress response signaling pathway - cell viability counter screen (AID 1159517; calls by dose curve;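 note: HeLa cells carrying an ER stress response element beta-lactamase reporter; series mostly up to about 61 µM; nearly all actives have a fitted effect of over 50% in size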)
Summary of the method: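 HeLa cells carrying an ESRE-driven beta-lactamase reporter receive compound for 5 hr at 37 C. Cell viability is then gauged with CellTiter-Glo by luminescence, 30 min at room temperature.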

[5] = qHTS assay to identify small molecule antagonists of the retinoid-related orphan receptor gamma (ROR-gamma) signaling pathway - cell viability counter screen (AID 1159520); note: nearly all actives have a fitted effect of over 50% in size
Summary of the method: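 Cytotoxicity was read from cellular ATP (CellTiter-Glo luminescence) after 16 hr at 37 C with 1 uM doxycycline induction. The inducer was added 2 hr after compound transfer to Tet-on ROR gamma CHO cells.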

[6] = biological target: Nuclear receptor ROR-gamma (Homo sapiens) (UniProt P51449); assay: qHTS assay to identify small molecule antagonists of the retinoid-related orphan receptor gamma (ROR-gamma) signaling pathway (AID 1159521;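 note: CHO cells with doxycycline inducible ROR-gamma driving an RORE luciferase reporter; top concentration of the series differs between compounds; nearly all actives have a fitted effect of over 50% in size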)
Summary of the method: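 Inducible-expression reporter assay: doxycycline (1 uM final) switched on RORγ in CHO cells bearing a ROR response element-luciferase construct, with test compounds present from 2 h beforehand. Decreased luminescence after 16 h defined antagonist activity.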

[7] = qHTS assay to identify small molecule agonists of the AP-1 signaling pathway - cell viability counter screen (AID 1159525; calls by dose curve; note: nearly all actives have a fitted effect of over 55% in size)
Summary of the method: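 Luminescent ATP readout (Cell Titer Glo, 30 min RT), normalised to DMSO and tetra n-octyl ammonium bromide controls. Cells were ME-180 AP-1-bla in 0.5% dialyzed FBS Opti-MEM, with a 5 h, 37 °C compound exposure.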

[8] = qHTS assay to identify small molecule agonists of the AP-1 signaling pathway (AID 1159526; calls by dose curve)
[9] = biological target: Retinoic acid receptor RXR-alpha (Homo sapiens) (UniProt P19793); assay: qHTS assay to identify small molecule agonists of the RXR signaling pathway (AID 1159527; calls by dose curve; note: nearly all actives have a fitted effect of over 35% in size)
Summary of the method: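 Compounds in DMSO were added to RXR-alpha-UAS-bla HEK 293T cells kept in 2% charcoal-stripped serum, and incubated 16 hr at 37 C with 5% CO2. Reporter signal came from a 2 hr B/G FRET substrate step.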

[10] = qHTS assay to identify small molecule agonists of the RXR signaling pathway - cell viability counter screen (AID 1159529)
Summary of the method: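 Counter screen: CellTiter-Glo luminescence. Cells: RXR-alpha-UAS-bla HEK 293T. Medium: 2% charcoal-stripped FBS. Treatment: 16 h, 37 C. Reagent incubation: 30 min, RT.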

[11] = qHTS assay to identify small molecule antagonists of the retinoid acid receptor (RAR) signaling pathway - cell viability counter screen (AID 1159551); note: nearly all actives have a fitted effect of over 35% in size
Summary of the method: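 Seed C3RL4 cells; next day add compound, then retinol to 1 uM final; incubate 6 h at 37 C; add CellTiter-Glo; read luminescence after 30 min at RT.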

[12] = qHTS assay to identify small molecule antagonists of the retinoic acid receptor (RAR) signaling pathway (AID 1159552; note: nearly all actives have a fitted effect of over 50% in size)
Summary of the method: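 Antagonism of retinol-induced RARE reporter activity was measured in C3RL4 cells. Exposure to compounds and 1 uM final retinol lasted 6 hr at 37 C, with luminescence as endpoint.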

[13] = qHTS assay to identify small molecule agonists of the retinoic acid receptor (RAR) signaling pathway (AID 1159553)
Summary of the method: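 Activation of retinol signaling was monitored via a RARE luciferase reporter in C3RL4 cells. After 6 hr compound treatment at 37 C, detection reagent was added for 30 min at room temperature before luminescence reading.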

[14] = qHTS assay to identify small molecule antagonists of the estrogen related receptor (ERR) signaling pathway from Tox21 library - cell viability counter screen (AID 1224834); note: nearly all actives have a fitted effect of over 30% in size
Summary of the method: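 CellTiter-Fluor fluorescence measured; ERR cells; 17.5 h compound incubation at 37 C; 30 min reagent step.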

[15] = biological target: Luciferin 4-monooxygenase (Photinus pyralis) (UniProt P08659); assay: qHTS assay to identify small molecule inhibitors of firefly luciferase (AID 1224835); note: series mostly up to about 120 µM; nearly all actives have a fitted effect of over 25% in size
Summary of the method: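 Inhibition of purified Photinus luciferase is measured by luminescence. Substrate levels (D-luciferin, ATP) sit at their KM values. Each compound is tested in a concentration series.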

[16] = qHTS assay to identify small molecule agonists of the constitutive androstane receptor (CAR) signaling pathway - cell viability counter screen (AID 1224836); note: series mostly up to about 92 µM; nearly all actives have a fitted effect of over 45% in size
Summary of the method: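 Double-stable HepG2 hepatoma cells (hCAR plus CYP2B6-2.2kb) are treated for 23 h at 37 C with test compounds in 15-point concentration series. PK11195 at 0.75 uM final is co-added. Cell viability is quantified by CellTiter-Fluor.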

[17] = qHTS assay to identify small molecule antagonists of the constitutive androstane receptor (CAR) signaling pathway - cell viability counter screen (AID 1224837); note: series mostly up to about 92 µM; nearly all actives have a fitted effect of over 45% in size
Summary of the method: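 Using CellTiter-Fluor, viability is scored in HepG2 cells stably carrying hCAR and a 2.2kb CYP2B6 reporter after 23 hr compound exposure across 15 concentrations, with CITCO present at 50 nM.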

[18] = biological target: Nuclear receptor subfamily 1 group I member 3 (Homo sapiens) (UniProt Q14994); assay: qHTS assay to identify small molecule antagonists of the constitutive androstane receptor (CAR) signaling pathway (AID 1224838);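 note: HepG2 cells stably expressing hCAR with CYP2B6 luciferase reporter stimulated by CITCO; nearly all actives have a fitted effect of over 40% in size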
Summary of the method: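 Reporter luminescence was quantified after 24 h exposure of hCAR/CYP2B6-2.2kb double-stable HepG2 cells to compounds at 15 concentrations in the presence of 50 nM CITCO final.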

[19] = biological target: Nuclear receptor subfamily 1 group I member 3 (Homo sapiens) (UniProt Q14994); assay: qHTS assay to identify small molecule agonists of the constitutive androstane receptor (CAR) signaling pathway (AID 1224839);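 note: HepG2 cells stably carrying human CAR and a CYP2B6 luciferase reporter; series mostly up to about 92 µM; nearly all actives have a fitted effect of over 15% in size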
Summary of the method: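 Readout: firefly luciferase luminescence via ONE-Glo. System: HepG2 double-stable for hCAR and CYP2B6-2.2kb. Conditions: 15-point compound titration, PK11195 at 0.75 uM final, 24 h incubation.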

[20] = qHTS assay to identify small molecule antagonists of the estrogen related receptor signaling pathway with the pleiotropic PPARgamma coactivator (PGC) from Tox21 10K library - cell viability counter screen (AID 1224840; active = well fitted cell-killing curve with a large enough effect in the repeat runs, not every such curve was filed as active; note: nearly all actives have a fitted effect of over 40% in size)
Summary of the method: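 Here the PGC/ERR cells serve as a cytotoxicity control: they are exposed to compounds for 17.5 hours at 37 C, and live-cell signal is quantified using CellTiter-Fluor fluorescence.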

Measured: Potency

Chain of Luciferin 4-monooxygenase (Photinus pyralis) (P08659 whole entry, looked up): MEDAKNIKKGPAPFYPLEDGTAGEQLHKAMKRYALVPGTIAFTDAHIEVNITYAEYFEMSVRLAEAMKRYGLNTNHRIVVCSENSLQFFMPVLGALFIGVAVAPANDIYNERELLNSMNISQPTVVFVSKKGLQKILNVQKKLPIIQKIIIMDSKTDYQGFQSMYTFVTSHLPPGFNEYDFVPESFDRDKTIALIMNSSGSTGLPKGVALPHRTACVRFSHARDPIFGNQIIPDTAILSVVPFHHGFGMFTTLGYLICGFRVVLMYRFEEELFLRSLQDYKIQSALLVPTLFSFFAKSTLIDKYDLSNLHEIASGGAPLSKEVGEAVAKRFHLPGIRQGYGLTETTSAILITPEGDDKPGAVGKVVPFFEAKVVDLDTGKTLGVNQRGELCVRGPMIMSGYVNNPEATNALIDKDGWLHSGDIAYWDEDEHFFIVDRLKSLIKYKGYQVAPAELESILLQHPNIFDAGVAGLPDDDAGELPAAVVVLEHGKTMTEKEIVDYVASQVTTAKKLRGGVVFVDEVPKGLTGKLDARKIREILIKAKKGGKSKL
Chain of Retinoic acid receptor RXR-alpha (Homo sapiens) (P19793 whole entry, looked up): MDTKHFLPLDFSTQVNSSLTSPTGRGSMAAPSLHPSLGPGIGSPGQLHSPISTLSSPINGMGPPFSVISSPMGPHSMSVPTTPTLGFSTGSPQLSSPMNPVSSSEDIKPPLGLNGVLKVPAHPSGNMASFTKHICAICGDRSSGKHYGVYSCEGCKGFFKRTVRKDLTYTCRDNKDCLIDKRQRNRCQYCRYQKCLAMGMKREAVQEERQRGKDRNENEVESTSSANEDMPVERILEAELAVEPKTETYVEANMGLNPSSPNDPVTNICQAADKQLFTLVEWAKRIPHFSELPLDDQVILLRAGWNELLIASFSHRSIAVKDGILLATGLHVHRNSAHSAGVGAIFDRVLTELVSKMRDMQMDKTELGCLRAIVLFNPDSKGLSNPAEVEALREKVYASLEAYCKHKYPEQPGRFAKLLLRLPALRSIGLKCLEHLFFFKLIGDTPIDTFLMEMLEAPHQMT
Chain of Nuclear receptor subfamily 1 group I member 3 (Homo sapiens) (Q14994 whole entry, looked up): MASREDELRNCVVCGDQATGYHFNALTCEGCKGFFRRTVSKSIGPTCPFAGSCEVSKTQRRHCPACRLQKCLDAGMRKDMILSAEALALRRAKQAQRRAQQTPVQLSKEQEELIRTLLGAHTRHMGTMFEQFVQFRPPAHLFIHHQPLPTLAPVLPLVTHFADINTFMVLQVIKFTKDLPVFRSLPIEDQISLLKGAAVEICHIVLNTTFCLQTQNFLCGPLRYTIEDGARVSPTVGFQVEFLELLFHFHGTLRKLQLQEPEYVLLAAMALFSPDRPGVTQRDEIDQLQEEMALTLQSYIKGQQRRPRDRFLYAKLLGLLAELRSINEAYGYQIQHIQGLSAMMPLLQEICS

CCCCCCCCC1CO1 (stereo not drawn)
inactive: all assays above

COC(=O)c1ccc(NC(C)=O)cc1OC
inactive: all assays above

CCCCCCCCCCCBr
not listed: [19]
inactive: all other assays above

CCOCCOCCOC(C)=O
inactive: all assays above

CCOC(=O)CC(C(C)=O)C(C)=O
not listed: [19]
inactive: all other assays above

NCC1CCC(C(=O)Oc2ccc(CCC(=O)O)cc2)CC1 (stereo not drawn)
inactive: all assays above
